The values that follow come from PubChem BioAssay (NCATS).

Experiment [1] has as its target Guanine nucleotide-binding protein G(i) subunit alpha-1 (Homo sapiens) (UniProt P63096). As to the kind of experiment: qHTS Assay for Inhibitors of RGS12 GoLoco Motif Activity (Green Fluorophore) (AID 879).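 Note: 0% = labeled peptide with Gαi1 and full inhibition = labeled peptide alone without protein; negative values mean loss of peptide binding seen as reduced polarization.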 The gist of the method:
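Fluorescence polarization assay: 50 nM Gαi1 with 10 nM FITC-labeled RGS12 GoLoco peptide in 10 mM Tris pH 7.5, 150 mM NaCl, 0.1 mM GDP, 0.05% NP40, 10 min at room temperature with compound.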

The target in experiment [2] is Cytochrome P450 3A4 (Homo sapiens) (UniProt P08684). As to the kind of experiment: qHTS Assay for Activators of Cytochrome P450 3A4 (AID 885). Note: nearly all actives have a fitted effect of over 65% in size. The gist of the method:
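Human CYP3A4 (20 nM) with Luciferin-PPXE at 25 uM (its KM) in 200 mM KPO4; 10 min compound preincubation, then NADPH regeneration and 60 min reaction at RT. Luciferin read by luminescence; normalized to 57 uM ketoconazole full inhibition.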
(In general: qHTS replaces the single test concentration by a dilution series.)

A short description of experiment [3]: qHTS Assay for Identification of Small Molecule Agonists for Thrombopoietin (TPO) Signaling Pathway (AID 917). Note: potency is the fitted concentration of half-maximal effect. The gist of the method:
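IL-3-dependent murine pro-B Ba/F3 cells, stably transfected with human TPO receptor and GpIIb-promoter luciferase, are incubated 24 hrs at 37 C with test compound and 26 pM TPO; luciferase signal is read after 10 min at room temperature.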

Experiment [4] concerns the target Muscarinic acetylcholine receptor M1 (Rattus norvegicus) (UniProt P08482). As to the kind of experiment: qHTS Assay for Antagonists of Acetylcholine Muscarinic M1 Receptor: Kinetic Measurement of Intracellular Calcium Response (AID 943).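 For activity change, negative = inhibition: Fluo-4 calcium signal as peak divided by basal fluorescence over 4 min; series mostly up to about 35 µM.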 Note: nearly all actives have a fitted effect of over 75% in size. Note: potency is the fitted concentration of half-maximal effect. A digest of the protocol: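 Rat M1-CHO cells, 2000/well, overnight → Fluo-4 no-wash dye with probenecid, 1 h 37C → compound 10 min, room temp → basal read 6 s → carbachol EC80 (100 nM) → 4 min kinetic read; peak/basal.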

Experiment [5] is described as follows: qHTS Assay for Identification of Small Molecule Antagonists for NFkB Signaling Pathway (AID 895; active = well fitted inhibition curve with a large enough effect in the signal ratio, with a control signal flat, not every such curve was filed as active; the % refers to the signal ratio; note: % is set by controls: 0 for no effect and ±100 for the full control effect). The gist of the method: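 NFkB-bla ME-180 cervical carcinoma cells with beta-lactamase reporter under NFkB response element; compounds added, then TNF alpha at 10 pM final (EC50), 5 h at 37 C. LiveBLAzer substrate 2 h, room temperature; emission 460/530 nm at 405 nm excitation.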

Experiment [6] has as its target Cytochrome P450 2C19 (Homo sapiens) (UniProt P33261). As to the kind of experiment: qHTS Assay for Inhibitors and Substrates of Cytochrome P450 2C19 (AID 899). Note: nearly all actives have a fitted effect of over 60% in size. Note: potency is the fitted concentration of half-maximal effect. The gist of the method: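 Human CYP2C19 (5nM) with Luciferin-H EGE at 10uM (its KM) in 50mM KPO4 was preincubated with compound for 10 min at 37C. NADPH regeneration started a 60 min 37C reaction. Luciferin was read by luminescence, normalized to 57uM ketoconazole.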

Experiment [7] has as its target Muscarinic acetylcholine receptor M1 (Rattus norvegicus) (UniProt P08482). As to the kind of experiment: qHTS Assay for Antagonists of Acetylcholine Muscarinic M1 Receptor: Measurement of IP-One Response (AID 944). Note: nearly all actives have a fitted effect of over 75% in size. Note: potency is the fitted concentration of half-maximal effect. A digest of the protocol:
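M1-CHO (rat), 2000 cells/well, overnight recovery; cpd 10 min; carbachol EC80 (200 nM), 30 min, HEPES buffer + 50 mM LiCl pH 7.4; IP-One HTRF, Ex 337, Em 620/665 nm.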

Experiment [8] addresses Cytochrome P450 2D6 (Homo sapiens) (UniProt P10635). As to the kind of experiment: qHTS Assay for Inhibitors and Substrates of Cytochrome P450 2D6 (AID 891).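 For activity change, negative = inhibition: luciferin methyl ether substrate demethylated by CYP2D6 with NADPH regeneration; % is set by controls: 0 for no effect and ±100 for the full control effect.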 Note: nearly all actives have a fitted effect of over 60% in size. Note: potency is the fitted concentration of half-maximal effect. A digest of the protocol:
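Human CYP2D6 (5 nM) with 30 uM Luciferin-ME EGE (at Km) in 100 mM KPO4, compound preincubated 10 min, then NADPH regeneration system for 60 min at room temperature. Luciferin read by luminescence; normalized to 1.43 uM quinidine.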

The nature of experiment [9]: Confirmation and Secondary Assay for Modulators of Hemoglobin Beta Chain Splicing at IVS2 654 locus (AID 910).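 Note: per-well total GFP intensity by laser scanning cytometry after 2-day treatment; % of control where 0% means no effect.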 The gist of the method: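 HeLa cells stably carrying EGFP interrupted by mutant beta-globin IVS2-654 intron (CMV-driven) were treated with compound for 2 days at 37C; corrected splicing was scored as total peak GFP intensity per well (488 nm excitation, 500-520 nm emission).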

A short description of experiment [10]: Confirmation and Secondary Assay for Modulators of Hemoglobin Beta Chain Splicing at IVS2 705 locus (AID 930).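 Note: HeLa cells stably expressing the EGFP-705 splicing reporter; GFP fluorescence per well restored by corrected splicing of the IVS2-705 intron in EGFP; series mostly up to about 46 µM; % of control where 0% means no effect.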 A digest of the protocol:
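Fluorescence gain (488 nm laser, 500-520 nm PMT) reflects restored correct splicing of a mutant IVS2-705 intron inside EGFP in stably transfected HeLa cells after 2-day compound treatment.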

Experiment [11] in a line: qHTS Assay for Identification of Small Molecule Agonists for Hypoxia Response Element Signaling Pathway (AID 914; active = well fitted activation curve with a large enough effect in the signal ratio, with a control signal flat, not every such curve was filed as active; the % refers to the signal ratio; note: % of control where 0% means no effect). Particulars: ME-180 (cervical carcinoma) HRE-bla reporter, beta-lactamase ratio, CoCl2, 17 h; stronger effect = higher value. A digest of the protocol:
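A beta-lactamase reporter under hypoxia response element control in ME-180 cells served as the system. Compound titrations plus EC50 CoCl2 ran 17 h at 37 degrees Celsius; AC50 values were fitted from %Activity.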

“And” between values parts separate entries of the source, which are not always exact repeats. Identical values can stand only once. Results filed as inconclusive are left out. The source holds several records for some structures; these can differ, active in one and inactive in another. The source made the active and inactive calls. Unless noted, calls come from the whole dose curve; as a rule, active = well fitted curve in the direction sought with a large enough effect; inconclusive = small, poorly fitted or top-dose-only effect, or another doubt; inactive = no such curve, though single readings can be large; an effect the other way counts as inactive or inconclusive.

Muscarinic acetylcholine receptor M1 (Rattus norvegicus), sequence (P08482 whole entry, looked up): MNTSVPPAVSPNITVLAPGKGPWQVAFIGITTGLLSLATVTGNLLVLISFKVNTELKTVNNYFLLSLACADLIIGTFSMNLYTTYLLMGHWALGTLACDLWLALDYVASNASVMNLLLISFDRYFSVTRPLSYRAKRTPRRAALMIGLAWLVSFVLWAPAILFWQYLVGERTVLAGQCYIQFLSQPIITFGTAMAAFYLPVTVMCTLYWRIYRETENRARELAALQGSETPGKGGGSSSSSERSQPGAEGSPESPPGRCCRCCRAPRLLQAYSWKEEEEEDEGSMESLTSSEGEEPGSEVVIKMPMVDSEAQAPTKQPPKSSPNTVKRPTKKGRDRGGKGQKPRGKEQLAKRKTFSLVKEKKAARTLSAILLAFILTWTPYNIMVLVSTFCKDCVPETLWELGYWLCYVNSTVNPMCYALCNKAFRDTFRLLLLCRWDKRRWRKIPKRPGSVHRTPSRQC
Cytochrome P450 2D6 (Homo sapiens), sequence (P10635 whole entry, looked up): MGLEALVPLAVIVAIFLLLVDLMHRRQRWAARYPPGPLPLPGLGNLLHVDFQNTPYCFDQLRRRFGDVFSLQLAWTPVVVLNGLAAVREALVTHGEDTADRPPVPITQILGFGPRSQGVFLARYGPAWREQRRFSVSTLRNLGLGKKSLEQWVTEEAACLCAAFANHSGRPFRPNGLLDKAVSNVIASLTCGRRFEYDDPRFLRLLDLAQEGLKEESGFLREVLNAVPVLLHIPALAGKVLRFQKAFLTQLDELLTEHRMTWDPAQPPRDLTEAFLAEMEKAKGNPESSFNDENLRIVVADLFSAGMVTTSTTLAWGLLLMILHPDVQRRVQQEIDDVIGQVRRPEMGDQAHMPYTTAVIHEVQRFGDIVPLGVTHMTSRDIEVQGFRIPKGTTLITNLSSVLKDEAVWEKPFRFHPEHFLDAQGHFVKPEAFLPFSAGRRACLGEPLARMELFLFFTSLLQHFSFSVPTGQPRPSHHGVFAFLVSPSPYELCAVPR
Cytochrome P450 3A4 (Homo sapiens), sequence (P08684 whole entry, looked up): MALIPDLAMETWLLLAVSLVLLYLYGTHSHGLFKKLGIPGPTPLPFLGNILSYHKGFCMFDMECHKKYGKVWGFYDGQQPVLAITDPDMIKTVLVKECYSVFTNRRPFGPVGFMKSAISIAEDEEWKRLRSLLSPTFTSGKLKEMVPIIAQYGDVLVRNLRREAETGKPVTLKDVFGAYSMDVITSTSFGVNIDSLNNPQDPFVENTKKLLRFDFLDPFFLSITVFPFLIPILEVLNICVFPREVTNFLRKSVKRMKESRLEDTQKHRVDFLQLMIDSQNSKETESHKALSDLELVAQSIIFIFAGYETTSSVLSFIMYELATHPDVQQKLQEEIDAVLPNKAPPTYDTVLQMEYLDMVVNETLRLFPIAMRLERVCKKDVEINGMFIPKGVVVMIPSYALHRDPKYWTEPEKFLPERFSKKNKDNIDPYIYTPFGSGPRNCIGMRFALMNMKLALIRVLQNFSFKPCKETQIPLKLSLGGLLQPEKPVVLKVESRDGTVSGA
Cytochrome P450 2C19 (Homo sapiens), sequence (P33261 whole entry, looked up): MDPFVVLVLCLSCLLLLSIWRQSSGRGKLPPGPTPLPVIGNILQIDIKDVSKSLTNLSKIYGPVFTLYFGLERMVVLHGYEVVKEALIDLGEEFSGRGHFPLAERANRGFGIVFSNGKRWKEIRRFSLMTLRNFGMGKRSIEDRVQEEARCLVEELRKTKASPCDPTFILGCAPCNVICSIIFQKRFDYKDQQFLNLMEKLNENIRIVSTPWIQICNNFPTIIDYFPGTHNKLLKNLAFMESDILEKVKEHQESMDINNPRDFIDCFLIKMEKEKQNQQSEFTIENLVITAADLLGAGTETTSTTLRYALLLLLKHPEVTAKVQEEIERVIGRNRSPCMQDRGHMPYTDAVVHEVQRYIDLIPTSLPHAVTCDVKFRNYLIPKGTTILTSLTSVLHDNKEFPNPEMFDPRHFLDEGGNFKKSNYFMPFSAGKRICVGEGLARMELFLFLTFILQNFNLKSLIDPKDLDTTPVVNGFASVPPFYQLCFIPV
Guanine nucleotide-binding protein G(i) subunit alpha-1 (Homo sapiens), sequence (P63096 whole entry, looked up): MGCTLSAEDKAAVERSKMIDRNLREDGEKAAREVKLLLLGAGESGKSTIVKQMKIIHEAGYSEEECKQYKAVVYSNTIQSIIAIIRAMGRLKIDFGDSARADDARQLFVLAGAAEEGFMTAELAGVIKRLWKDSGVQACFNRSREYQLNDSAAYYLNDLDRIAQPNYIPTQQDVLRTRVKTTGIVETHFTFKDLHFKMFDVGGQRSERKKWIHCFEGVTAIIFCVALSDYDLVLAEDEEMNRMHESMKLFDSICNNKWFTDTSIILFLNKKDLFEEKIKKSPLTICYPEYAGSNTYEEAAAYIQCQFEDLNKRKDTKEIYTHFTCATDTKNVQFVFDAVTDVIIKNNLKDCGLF

`CN1CCc2cc(NC(=O)Nc3cccnc3)ccc21`: in experiment [1], the call was inactive. Further, the Potency entry in experiment [2] and in experiment [4] was “inactive” each time. The Potency in experiment [3] is 1580 nM (active).
As to `Cc1cc(NC(=O)Nc2ccc3c(ccn3C)c2)sn1`, the compound was classed as inactive in experiment [1]. The Potency result in experiment [2], in experiment [5] and in experiment [4] was “inactive” throughout. In addition, the Potency entry is “inactive and 3.16 µM (active)” in [6]; 1580 nM (active) in experiment [3].
Regarding `CC(C)(C=O)Cc1cc(C(C)(C)C)c(O)c(C(C)(C)C)c1`, the compound was classed as inactive in experiment [1]. Besides, the Potency result in [2], in experiment [6], in experiment [3] and in [4] was “inactive” throughout.
In the case of `COC(=O)c1c(C)[nH]c(C)c1C(=O)c1ccccc1Cc1ccccc1`, the compound was classed as inactive in [1]. Further, the Potency result in experiment [2], in experiment [3] and in experiment [7] was “inactive” each time. In addition, the Potency in [6] is 100 nM (active).
Regarding `COc1cccc(C(=O)NCCN2CCN(c3ccc(Cl)cc3)CC2)c1`, the compound was classed as inactive in [1]. Besides, the Potency entry in experiment [2], in experiment [5] and in experiment [3] was “inactive” throughout.
On to `COc1ccc(/C=C/C(=O)Nc2ccccc2C(=O)O)cc1OC`, for which the compound was called inactive in experiment [1]. For the same compound, the Potency result in experiment [2] and in experiment [7] was “inactive” in each case.
On to `O=C(c1cc(O)c(O)c([N+](=O)[O-])c1)c1ccccc1F`, for which the outcome in [1] was inactive. Moreover, the Potency result in [2], in [3], in experiment [4] and in experiment [7] was “inactive” in each case.
Turning to `N=C(N)SCCc1ccc(CCSC(=N)N)cc1`, in [1], the call was inactive. Also, the Potency result in experiment [5], in [3], in experiment [4] and in experiment [7] was “inactive” each time.
On to `CN(C)C(N)=NCCC[C@H](N)C(=O)O`, for which the outcome in experiment [1] was inactive. For the same compound, the Potency result in experiment [6], in experiment [3], in [4] and in [7] was “inactive” each time.
For `O=S(=O)(c1cccc2c(I)cccc12)N1CCCNCC1`, the compound was called inactive in experiment [1]. Moreover, the Potency result in [3], in [4] and in experiment [7] was “inactive” in each case.
`O=C(O)c1cc(=O)c2c(Cl)cc(Cl)cc2[nH]1`: the compound was called inactive in experiment [1], in experiment [9] and in [10]. Also, the Potency result in experiment [8], in [5], in [6] and in [3] was “inactive” throughout.
In the case of `N[C@H](CCCP(=O)(O)O)C(=O)O`, in experiment [1], the compound was classed as inactive. In addition, the Potency result in [8], in experiment [6], in experiment [3] and in [4] was “inactive” each time.
`O=C(O)c1cc(=O)c2ccccc2[nH]1`: the call in experiment [1], in [9] and in [10] was inactive. The Potency result in experiment [3] and in experiment [7] was “inactive” in each case.
For `CCCCN1CCC(n2c(=O)[nH]c3ccccc32)CC1`, the call in experiment [1] was inactive. For the same compound, the Potency in experiment [8] is 3.16 µM (active). Besides, the Potency entry in [5], in experiment [3] and in experiment [4] was “inactive” throughout.
With `N[C@@H](CC(=O)O)C(=O)O`, in experiment [1], the compound was classed as inactive. The Potency entry in experiment [3], in experiment [4] and in [7] was “inactive” throughout.
`c1ccc(-c2ccccn2)nc1`: the result in [1] was inactive. Also, the Potency result in [3], in experiment [4] and in experiment [7] was “inactive” throughout.
`O=C(O)[C@@H]1C[C@@H](C(=O)O)N1`: in experiment [1], the outcome was inactive. Besides, the Potency entry in [5], in experiment [3], in [4] and in experiment [7] was “inactive” throughout.
Consider `O=C(O)CC[C@@H](C(=O)O)N1C(=O)c2ccccc2C1=O`, for which the outcome in experiment [1] was inactive. Also, the activity change, negative = inhibition in experiment [8] is 21.6% [at 11.4 µM] (inactive). Moreover, the Potency entry in experiment [3] and in experiment [7] was “inactive” in each case. In [4], the Potency was 25.1 nM (active).
`CC1(C)CCC=[N+]1[O-]`: the compound was called inactive in experiment [1]. The Potency result in [3] and in [4] was “inactive” throughout. In addition, in experiment [7], the Potency was 11200 nM (active).
Take `NCCCCC(=O)O`: the compound was classed as inactive in [1], in experiment [9] and in experiment [10]. In addition, the Potency entry in [8], in [3], in experiment [4] and in experiment [7] was “inactive” throughout.
`CC(C)Cc1ccc([C@H](C)C(=O)O)cc1`: the result in experiment [1] was inactive. In addition, the Potency result in [8] and in experiment [3] was “inactive” in each case.
In the case of `O=C(O)c1cc([N+](=O)[O-])ccc1NCCCc1ccccc1`, in experiment [1], the compound was called inactive. Moreover, the Potency entry in [8], in [6], in [4] and in experiment [7] was “inactive” in each case.
In the case of `C[N+]1(C)CCC(OC(=O)C(c2ccccc2)c2ccccc2)CC1`, the compound was called inactive in [1]. Also, the Potency result in experiment [5] and in [3] was “inactive” each time. The activation in experiment [11] is 0.751% (inactive). Also, the Potency in experiment [4] is 15.8 nM (active); in experiment [7], 11.2 nM (active).
In the case of `C=C[C@H]1CN2CC[C@@H]1C[C@@H]2[C@@H](O)c1ccnc2ccc(OC)cc12`, the call in experiment [1] was inactive. In addition, the Potency result in experiment [5], in experiment [3] and in experiment [7] was “inactive” each time.
As to `NO`, the outcome in experiment [1] was inactive. For the same compound, the Potency entry in experiment [3] and in experiment [7] was “inactive” in each case.
For the compound `NCCSSCCN`, the call in [1], in experiment [9] and in experiment [10] was inactive. In addition, the Potency result in experiment [5] and in [7] was “inactive” in each case.
Consider `O=C1NC(O)=NC1(c1ccccc1)c1ccccc1`, for which the outcome in experiment [1] was inactive. Besides, the Potency result in [3] is “inactive”.
Consider `NC(N)=NC(=O)c1nc(Cl)c(N2CCCCCC2)nc1N`, for which the compound was called inactive in [1], in [9] and in [10]. Besides, the Potency result in [5] and in [7] was “inactive” throughout. In addition, the Potency in [6] is 5010 nM (active).
For the compound `CN1[C@@H]2CC[C@H]1CC(OC(c1ccccc1)c1ccccc1)C2` (some centres not stated), in experiment [1], the call was inactive. The Potency in experiment [8] is 2 µM (active) and 1.26 µM (active). The activation in [11] is 14.9% (inactive) and 19% (inactive). Also, the Potency entry in [3] is “inactive”.
On to `O=c1[nH]c2cc(Cl)c(Cl)cc2[nH]c1=O`, for which the outcome in experiment [1], in experiment [9] and in experiment [10] was inactive. The Potency result in experiment [5], in experiment [4] and in experiment [7] was “inactive” in each case.
On to `NC(=O)C(=O)O`, for which, in experiment [1], the compound was called inactive. Further, the Potency entry in [3], in experiment [4] and in experiment [7] was “inactive” throughout.
As to `O=c1[nH]c2cc(C(F)(F)F)ccc2n1-c1cc(C(F)(F)F)ccc1O`, the compound was classed as inactive in [1]. In addition, the Potency entry in experiment [3], in [4] and in experiment [7] was “inactive” in each case.
For `CC(=O)SCC[N+](C)(C)C`, the compound was classed as inactive in experiment [1]. For the same compound, the Potency entry in experiment [5], in experiment [6], in [3], in [4] and in experiment [7] was “inactive” throughout.
Regarding `COc1cc(OC)c(/C=C2/C(=O)Nc3ccccc32)c(OC)c1`, the compound was classed as inactive in experiment [1]. Besides, the Potency result in experiment [5] was “inactive”.
